± gives the standard deviation of the averaged measurements. The full ranking holds about 25,000 sequences; the median of “ln(normalized median fluorescence intensity)” is about 8.6, and the highest 2% start at about 10. The entries come from a sample that favours the highest values as a whole.
tested on: PfAP2-EXP AP2 domain (GST-tagged); assay: gcPBM binding intensity (ln(normalized median fluorescence intensity)); higher = stronger DNA binding
Summary of the method: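 Each value is the highest Masliner-normalised natural-log median intensity across replicate spots of either orientation of a probe. The probes were primer-extended double-stranded 36-bp intergenic genomic sequences on an Agilent 4 × 180k array, alongside negative controls, exposed for 1 h to GST-tagged P. falciparum DNA-binding domains expressed in E. coli. Bound protein was picked up with Alexa488 anti-GST antibody and scanned at 488 nm.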

Sequence	gcPBM binding intensity (ln)
AATTTTTTATTAAACACACAAACATATATATATATA [CACACA_site1937]	9.94 ± 0.35
AAAATGATGTTAATTACACACATCATCTCATAAACA [CACACA_site3017]	8.28 ± 0.4
AAAAATAAAAAAAGCACACACATATAAATAAATATA [CACACA_site6968]	8.69 ± 0.6
TAACATAGCAATGTTTCACACACAAGAAAAAATACA [CACACA_site8747]	8.84 ± 0.45
AAAAAAAAATTAAAATGTACACATAAAAAAAAAAAA [XGTACX_site794]	8.64 ± 0.42
ATATTGAATTCCAACACATGCAAAACTTTCGGTTTT [TGCATGCA_site485]	8.8 ± 0.38
ATATTATATAATAATGCATGCACCTTATTTTCATTT [TGCATGCA_site405]	10.2 ± 0.44
ATATAAGTACGGCATGCATGCACATTTTTTTATTCC [TGCATGCA_site101]	10.3 ± 0.23
ATAAATAAATAAGTACATATATATATGTATATATAT [TGCATGCA_negctrl_site223]	8.775 ± 0.021
TTGGTATAAAATTATAGTACATAAGGTAAATATAAA [XGTACX_site4698]	8.56 ± 0.33
TAAATTAATAAAAAGTGTACATAATATACATATATA [XGTACX_site8604]	8.62 ± 0.33
TTCTAATATTTTTGCACACTAAACAATAAATTTCCT [CACACA_site3944]	8.885 ± 0.078
ATGTGTGTATACATCAATTATATATATATTATGTAT [GTGCAC_negctrl_site720]	8.6 ± 0.33
ATATAATTAAAATGCTCACACACATAAAAAAAAATT [CACACA_site2148]	8.43 ± 0.55
TATATAAACACGTACACACACATATAGGTATTTATA [CACACA_site7615]	8.71 ± 0.49
ATAAAATTTTATATGGGTACATAATATAATATATAT [XGTACX_site8160]	8.84 ± 0.41
TCAAAGCACCCATACACACACATATATATATATATA [CACACA_site4317]	10.3 ± 0.19
TTATAAAAGAAAAAAAAAAAAAAAAAAAAAAAAAAA [CACACA_negctrl_site1006]	7.89 ± 0.43
AAAAATTTTATATTCACACACATATTTATATTTATA [CACACA_site6439]	8.25 ± 0.27
TACATATATGATAAAAGTACATATAAATATACATAA [XGTACX_site3804]	8.45 ± 0.33
CACAGATATATACATACACACATATATACACATATA [CACACA_site6323]	8.58 ± 0.38
TACATATTTATATACACACACACACGGATATTTATA [CACACA_site7239]	8.94 ± 0.28
AACATAAAAAAAATATGTACATATATAATATATATA [XGTACX_site3764]	8.85 ± 0.23

Sequence	gcPBM binding intensity (ln)
ATAAAAAAAAAAAATACACACATATATATATATATA [CACACA_site1709]	10.1 ± 0.26
TATTTATATTTATATACACACATACATATTTATATT [CACACA_site6535]	8.41 ± 0.33
AAGATATGAGGGAATACACACATATTTATATTTATA [CACACA_site6846]	8.26 ± 0.38
AAATAAAATACAATATGATAAAATGTTATCATATAT [CACACA_negctrl_site538]	8.35 ± 0.38
AAAGAAAGTACCTTCACACATATAAGAATATAATAT [CACACA_site5214]	8.6 ± 0.52
AAATTCATATGAATTTGTACGGACATAAATATCTTC [XGTACX_site1838]	8.62 ± 0.33
TATCTGTAAATGGACACACACATATATATATATATA [CACACA_site5926]	10.2 ± 0.2
TATATATATATATATATACACACTTGTGCAGAATAT [CACACA_site2216]	10.2 ± 0.41
TAACATATTTTTAATACACACTTAAAAAAGTACTTA [CACACA_site4875]	8.31 ± 0.34
GTATATATGTATATATGTACATATATATAATATATT [XGTACX_site56]	8.5 ± 0.16
ATATAAATAAAAAAAAGTACATAATATATAAAAATA [XGTACX_site3065]	8.72 ± 0.33
AAATTAAAATAATAATTCTACAAATTAATTTATCAT [XGTACX_negctrl_site44]	7.97 ± 0.49
ATATAACACAAGGGCACACATATACCTTTCCTTTTT [CACACA_site412]	8.77 ± 0.36
CATATTTGCACTTTCACACATAAATATATAACTATA [CACACA_site6016]	8.91 ± 0.31
TTTTTTTTTTTTGTCACACATATATTTGTATTTATA [CACACA_site5234]	8.58 ± 0.38
ATCTTTCCTATTTGTAGTACAAAAAAAAAAAAAAAA [XGTACX_site5485]	8.44 ± 0.18
TTTTTTTTTCTTTCTTTCTTTTGTAAAAACCTCAAA [CACACA_negctrl_site723]	8.46 ± 0.37
TTAATTAAGAAACACACACACATATATATATATATT [CACACA_site2290]	8.67 ± 0.42
TCTTTTAAACAGTACACACACACATATATATATATA [CACACA_site924]	10.3 ± 0.22
TATAAGAATAAAAAGGGTACATAAAATAATAATATA [XGTACX_site2355]	8.82 ± 0.38
ATGTAGGTTAATTATTGTACGTAGGGGGTGTATATT [XGTACX_site3973]	10.2 ± 0.48
GATATAAACGTATATGTACATATATATATATATATA [GTGCAC_negctrl_site186]	10.2 ± 0.41

From the supplement of paper PMC11417369
